Source: paper PMC4336329 (PLoS ONE, 2015)
Out of some 310,000 compounds screened, about 14,000 (4.5%) showed an effect of 50% or more. The effect is printed as a negative number. Many of the other results were omitted from the sample, so strong results are more common in it than they were.

molecular target: human ether-à-go-go-related gene (hERG) potassium channel (human, UniProt Q12809); test: primary screen, population patch clamp on CHO cells stably expressing hERG; higher = less effect of the substance
Sequence (Q12809 whole entry, looked up): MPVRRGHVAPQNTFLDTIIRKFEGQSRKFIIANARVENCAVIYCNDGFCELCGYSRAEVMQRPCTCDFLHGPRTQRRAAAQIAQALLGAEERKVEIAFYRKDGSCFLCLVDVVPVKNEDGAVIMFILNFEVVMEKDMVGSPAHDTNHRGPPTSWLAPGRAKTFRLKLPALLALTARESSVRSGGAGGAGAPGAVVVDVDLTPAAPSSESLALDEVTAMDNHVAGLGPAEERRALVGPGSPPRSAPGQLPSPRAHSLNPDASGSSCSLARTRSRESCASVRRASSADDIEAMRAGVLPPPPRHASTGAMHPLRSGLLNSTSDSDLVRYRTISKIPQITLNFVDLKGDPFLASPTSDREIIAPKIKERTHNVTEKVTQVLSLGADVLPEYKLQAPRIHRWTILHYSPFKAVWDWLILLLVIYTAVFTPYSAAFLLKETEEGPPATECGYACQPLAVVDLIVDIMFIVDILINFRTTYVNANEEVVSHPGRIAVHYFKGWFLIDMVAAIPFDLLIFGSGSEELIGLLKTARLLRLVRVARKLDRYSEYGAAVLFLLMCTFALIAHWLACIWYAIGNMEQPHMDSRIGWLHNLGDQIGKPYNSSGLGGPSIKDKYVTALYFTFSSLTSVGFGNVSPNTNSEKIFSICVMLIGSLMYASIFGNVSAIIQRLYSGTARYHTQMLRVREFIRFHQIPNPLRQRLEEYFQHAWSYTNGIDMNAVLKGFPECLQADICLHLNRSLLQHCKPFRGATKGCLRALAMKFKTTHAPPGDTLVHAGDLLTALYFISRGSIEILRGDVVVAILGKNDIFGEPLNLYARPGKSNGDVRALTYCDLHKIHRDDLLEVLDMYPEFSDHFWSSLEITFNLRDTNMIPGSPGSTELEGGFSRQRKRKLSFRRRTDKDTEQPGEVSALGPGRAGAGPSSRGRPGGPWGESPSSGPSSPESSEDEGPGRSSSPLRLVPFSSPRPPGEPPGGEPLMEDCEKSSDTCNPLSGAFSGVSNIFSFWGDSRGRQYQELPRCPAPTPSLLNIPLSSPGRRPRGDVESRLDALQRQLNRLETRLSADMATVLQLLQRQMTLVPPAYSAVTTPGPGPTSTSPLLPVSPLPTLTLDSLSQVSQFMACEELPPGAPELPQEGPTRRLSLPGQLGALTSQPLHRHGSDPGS
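Also: peak tail current of the secondary pulse compared with the same well before compound.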

In order of falling “hERG current change (%, negative = inhibition) at 10uM” value:
1. CC(NC(=O)/C(=C\c1cccc([N+](=O)[O-])c1)NC(=O)c1ccco1)C(=O)O (stereo not shown)  39.2%
2. COC(=O)c1cc2c(ccn2-c2ccc(F)cc2)n1CC(=O)OC(C)C  27.3%
3. O=C(NCCO)/C(=C/c1cccc([N+](=O)[O-])c1)NC(=O)c1ccco1  26.5%
4. O=C(O)CNC(=O)/C(=C\c1cccc([N+](=O)[O-])c1)NC(=O)c1ccco1  15.7%
5. COC(=O)c1cc2c(ccn2-c2ccc(F)cc2)n1CC(=O)C(C)(C)C  14.3%
6. O=C(Cn1c(=O)cnc2ccccc21)N1CCCc2ccccc21  10.8%
7. C/C(=N\OCC(=O)OC(C)C(=O)Nc1ccc(C(N)=O)cc1)c1ccc2c(c1)OCO2 (stereo not shown)  9.34%
8. O=C(NCCO)/C(=C\c1cccc([N+](=O)[O-])c1)NC(=O)c1ccco1  6.73%
9. CCOC(=O)c1ccc2c(c1)nc(-c1ccc(F)cc1)c1nccn12  5.55%
10. CC(C)C(=O)Nc1c2c(nc3c1CCC3)CCCC2  5.23%
11. C/C(=N\NC(=O)c1nnn(-c2nonc2N)c1-c1ccc2c(c1)OCO2)c1cccs1  5.22%
12. CNC(C)C(=O)NC(C(=O)N1CCCC1C(=O)NNc1ccccc1)C(C)C.O=CO (stereo not shown)  5.01%
13. CC(C)(C)Nc1nc(NCc2cccnc2)nc(N2CCOCC2)n1  4.02%
14. CC(NC(=O)/C(=C/c1cccc([N+](=O)[O-])c1)NC(=O)c1ccco1)C(=O)O (stereo not shown)  0.397%
15. O=C(O)CNC(=O)/C(=C/c1cccc([N+](=O)[O-])c1)NC(=O)c1ccco1  -1.47%
16. O=S(=O)(c1ccccc1F)N1CCN(CCc2ccccc2)CC1  -5.81%
17. Cc1ccc(S(=O)(=O)N2CCN(C(=O)COC(=O)CCc3ccccc3)CC2)c(C)c1  -8.38%
18. CCN(CC)C(=O)/C(=C\c1cccc([N+](=O)[O-])c1)NC(=O)c1ccco1  -24%
19. CCN(CC)C(=O)/C(=C/c1cccc([N+](=O)[O-])c1)NC(=O)c1ccco1  -25.8%
20. CCOC(=O)c1cc2c(ccn2-c2ccc(F)cc2)n1CC(=O)N1CCN(C(=O)c2ccco2)CC1  -26.1%
21. CC1CN(C(=O)CN2C(=O)NC3(CCCC3)C2=O)C(=Nc2cccc(S(=O)(=O)N(C)C)c2)S1 (stereo not shown)  -32%
22. CCOC(=O)c1cc2occc2n1CC(=O)N1CCN(C(=O)c2ccco2)CC1  -36.8%
23. O=C(NCc1ccco1)/C(=C/c1cccc([N+](=O)[O-])c1)NC(=O)c1ccco1  -56.8%
24. O=C(NCc1ccccc1)/C(=C/c1cccc([N+](=O)[O-])c1)NC(=O)c1ccco1  -61.2%
25. O=C(NCc1ccco1)/C(=C\c1cccc([N+](=O)[O-])c1)NC(=O)c1ccco1  -64.7%
26. COC(=O)c1cc2c(ccn2-c2ccc(F)cc2)n1CC(=O)N1CCN(C(=O)c2ccco2)CC1  -66.6%
27. CC(C)OC(=O)c1cc2c(ccn2-c2ccc(F)cc2)n1CC(=O)N1CCN(C(=O)c2ccco2)CC1  -69.2%
28. O=C(NCCc1ccccc1)/C(=C\c1cccc([N+](=O)[O-])c1)NC(=O)c1ccco1  -78.6%
